# TGFb inhibitor = blocks TGF-b signaling. HepG2 CAGA-GFP TGF-b/SMAD3 reporter, GFP fluorescence, 18 h; TGF-beta stimulated, 500 pg/mL final. Potency, µM (highest dose often 46.1 µM), for inactives: at the highest dose activity, negative = inhibition, actives largely listed as inhibitors. actives 1.2% (n = 410,000); further: potency means the concentration at half of the fitted maximal effect; on the % scale 0 is the no-effect control and ±100 the full control effect; nearly all actives have a fitted effect of over 65% in size
#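 Cell-based qHTS in HEPG2 carrying a CAGA-GFP Smad reporter; compounds added before 500 pg/mL final TGF-beta, 18 h incubation at 37 degrees C, GFP fluorescence quantified per cell by imaging cytometry.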
# IL-1B inflam inh = inhibitors of inflammasome signaling (IL-1 beta secretion); THP-1 LPS/ATP IL-1B secretion, AlphaLISA, 16 h; stronger effect = lower value; activity change, % at 57.5 µM; actives 4.7% (n = 360,000); AID 743279; in the data active means activity change below about -50%; inconclusive means mostly about -30% to -49%; further: on the % scale 0 is the no-effect control and ±100 the full control effect
#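 THP-1 cells pretreated 1 hr with compounds (up to 57.5 uM final), then stimulated with LPS (250 ng/mL final) plus ATP (1.25 mM final); secreted IL-1B measured by AlphaLISA after 16 hr, decreased signal indicating inhibition.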
# ATXN2 expr inh = inhibitors of ATXN2 expression | HEK-293 ATXN2-luciferase reporter, luminescence, 24 h | Potency, µM (highest dose often 57 µM), for the others: at the highest dose activity change, negative = inhibition, most hits filed as inhibitors | actives 0.72% (n = 360,000) | AID 1745845; further: potency means the concentration at half of the fitted maximal effect; on the % scale 0 is the no-effect control and ±100 the full control effect; nearly all actives have a fitted effect of over 55% in size
#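 ATXN2-luciferase reporter cells (luciferase flanked by upstream and downstream ATXN2 gene portions) were treated 24 h at 37 °C with compounds at up to 57 uM. SteadyGlo luminescence gave expression; GF-AFC fluorescence gave viability.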
# HepG2 viability = HepG2 cytotoxicity, counter-screen for TGF-b inhibitors; HepG2 CAGA-GFP viability, ATP luminescence, 18 h; Potency, µM (series often up to 46.1 µM), inactives show at the top dose activity change, negative = cytotoxicity, usual class: cytotoxic; actives 0.76% (n = 410,000); further: potency means the concentration at half of the fitted maximal effect
#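 HepG2 CAGA-GFP cells (1000/well, DMEM with 1% FBS) received compound, then TGF-beta at 500 pg/mL final, and were incubated 18 hours at 37 degrees C. Viability was read by CellTiter-Glo luminescence. Media-only wells were set as complete cell-killing and DMSO as no toxicity.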
# S2 tox = reduces viability in counter-screen for ATXN expression inhibitors | AID 651635 | S2 cells (HEK-293 line with an ATXN2-luciferase reporter) viability, CellTiter-Fluor protease fluorescence, 24 h | actives 0.49% (n = 400,000) | Potency, µM (titrated, usually from 56.7 µM), most hits filed as cytotoxic; further: potency means the concentration at half of the fitted maximal effect; nearly all actives have a fitted effect of over 40% in size
# Starred values were filed as active, the others as inactive; i = inactive; ? = inconclusive; · = no result shown; ! = not confirmed by another sample. The list is not random: actives were taken first. Their share in the collection is about 5.7%. Unless noted, the call rests on the fitted dose curve; in most records, active means well fitted curve in the direction sought with a large enough effect; inconclusive means small, poorly fitted or top-dose-only effect, or another doubt; inactive means no such curve, though single readings can be large; an effect the other way counts as inactive or inconclusive.
SMILES,TGFb inhibitor,IL-1B inflam inh,ATXN2 expr inh,HepG2 viability,S2 tox
COc1cc2c(Oc3ccc(NC(=O)C4(C(=O)Nc5ccc(F)cc5)CC4)cc3F)ccnc2cc1OCCCN1CCOCC1,·,·,27.3µM*,·,·
O=[N+]([O-])c1cccnc1N1CCCCC1,?,8.1,4.2%,-22.5%,i
C[C@@]12C=CC(=O)C=C1CC[C@H]1[C@H]3CC[C@](O)(C(=O)CO)[C@]3(C)CC(=O)[C@@H]12,·,·,·,·,i
C/C(=N\NC(=O)c1n[nH]c2c1CCC2)c1ccco1,16.8%,·,?,-38.1%,i
O=C(NC(c1ccc(F)cc1)c1ccc2ccccc2n1)C1CCN(CCOc2ccc(Cl)cc2Cl)CC1 (stereo unspecified),?,?,?,11.2µM*,·
CCCC(=O)O[C@]1(C(=O)COC(C)=O)CC[C@H]2[C@@H]3C[C@H](F)C4=CC(=O)C=C[C@]4(C)[C@@]3(F)[C@@H](O)C[C@@]21C,23.2%,-75.3*,-20.2%,4.5%,i
CCOc1ccc(CNC(=O)c2cccn2-c2nnc(N3CCCCC3)s2)cc1OC,-23.1%,·,3.0%,-26.3%,i
CS(=O)(=O)c1ccc(C(=O)OCC(=O)NCc2cccs2)cc1[N+](=O)[O-],11.2µM*,-97.0*,?,-106.3%,?
NS(=O)(=O)c1ccc(N=C2C(=O)Nc3ccccc32)cc1,-0.5%,0.6,-6.8%,7.4%,i
COc1cc(CNCc2ccccn2)ccc1OCc1ccc(Cl)c(Cl)c1,-9.9%,-92.8*,6.0%,-28.4%,i
CC(=O)Nc1ccc(SC[C@H](C)CN2CC[C@H](C(C)(C)C)CCC2=O)cc1,?,?,?,-26.0%,28.2µM*
Cc1ccc(C(C)C)c(OCC(=O)Nc2cccc(-c3nc4ncccc4o3)c2)c1,0.8%,·,?,6.1%,20µM*
O=[N+]([O-])c1ccc(/C=C2\C=Cc3ccccc32)cc1,3.0%,·,·,-8.9%,·
COC(=O)c1cnn(-c2nc(OC)cc(OC)n2)c1C,-10.7%,-7.6,0.6%,-8.2%,i
COCCn1c(C)cc(C(=O)CSc2nnnn2C2CCCC2)c1C,-19.2%,2.5,14.1µM*,-6.4%,i
COCCCNC(=O)COc1ccc2oc3c(c2c1)CCCC3,-19.0%,-4.4,8.8%,-5.9%,i
C/C(=N\NC(=O)c1ccccc1)c1ccccc1F,19.8%,-7.1,72.8%,12.7%,i
CC1=C(C(=O)N(C)C)CC(CC(=O)NCc2cccc3ccccc23)C(=O)N1Cc1ccc(C(C)(C)C)cc1 (stereo unspecified),?,-21.6,?,-29.3%,?
CC(=O)C1(C)CCC2C3C=C(C)C4=CC(=O)CCC4(C)C3CCC21C (stereo unspecified),-19.8%,-73.2*,0.0%,-9.3%,i
Cc1nn(C(C)(C)C)c(OC(=O)C(C)(C)C)c1Sc1ccccc1,?,·,3.8%,-23.7%,i
Cc1cc(NC(=O)CCN2CCN(C/C=C/c3ccccc3)CC2)ccc1Br,?,-81.6*,-22.5%,-93.9%,i
[O-][N+]1=c2ccc(Nc3ccccc3)cc2=NC12CCCCC2,6.31µM*,-98.0*,?,-105.9%,14.1µM*
COc1ccccc1N1C(=O)N(C(C)=O)C2C1Nc1ccccc1N2C (stereo unspecified),?,65.0,25.1µM*,-88.2%,i
O=C(C[n+]1cc(Br)cc(Br)c1)c1ccc2c(c1)CCCC2,-13.0%,·,·,0.9%,·
CC(c1nnnn1C(C)(C)C)N(Cc1cccnc1)Cc1ccccc1Cl (stereo unspecified),3.0%,?,-9.8%,-28.0%,i
SMILES,TGFb inhibitor,IL-1B inflam inh,ATXN2 expr inh,HepG2 viability,S2 tox
O=C(c1cnc(N2CCOCC2)c2ccccc12)N1CCN(c2ccc(F)cc2)CC1,-20.9%,·,·,-3.6%,·
COc1ccc(OCCN2CCC(C(=O)NC(c3ccc(F)cc3)c3ccc4ccccc4n3)CC2)cc1 (stereo unspecified),20µM*,-50.1*,?,11.2µM*,?
Cc1ccc(-c2n[nH]c3c2C(c2cccs2)N(c2ccc(Cl)cc2)C3=O)cc1 (stereo unspecified),11.2µM*,·,?,12.6µM*,?
CC(=O)Nc1ccc(S(=O)(=O)Nc2c(C)n(C)n(-c3ccccc3)c2=O)cc1,-21.9%,7.6,-0.5%,-32.1%,i
Cc1sc2ncnc(NCC(O)c3ccc([N+](=O)[O-])cc3)c2c1C (stereo unspecified),0.6%,-55.0*,?,-25.4%,i
CN1N=C(N)c2cn(C3OC(COP(=O)(O)O)C(O)C3O)c3ncnc1c23 (stereo unspecified),0.282µM*,181.2,16.5%,-40.8%,i
CC(C)CCNCC(O)CON=C1c2ccccc2-c2ccccc21 (stereo unspecified),?,?,·,-1.7%,?
COC(=O)c1[nH]c2ccc(Br)cc2c1NC(=O)CN1CCN(C2CCCCC2)CC1,?,-99.6*,17.8µM*,-116.9%,35.5µM*
CCn1c2ccccc2c2cc(/C=C3\C=Cc4ccccc43)ccc21,8.5%,·,·,-21.2%,·
Cc1ccc(CN2C(=O)C3(c4ccccc42)N(c2cccc(C(F)(F)F)c2)C(=O)CS3(=O)=O)cc1 (stereo unspecified),1.6%,·,-13.9%,-24.4%,i
CC(=O)Nc1ccc(S(=O)(=O)Nc2c(C)nn(-c3ccccc3)c2C)cc1,2.5%,29.5,-17.8%,10.8%,?
Oc1c(I)cc(Cl)c2cccnc12,15.8µM*,20.3,31.6µM*!,-17.2%,?
O=C(O[C@H]1[C@H](Cc2ccccc2)NS(=O)(=O)[C@H]2C[C@@H]3C=C[C@]12O3)c1ccccc1Br,-4.6%,·,·,10.0%,·
Cc1ccccc1CNC(=O)c1ccc(NC(=O)c2nsc3ccccc23)cc1,-11.5%,·,28.7%,-44.1%,i
COc1ccc(-n2c(SCc3ccc([N+](=O)[O-])cc3)nnc2-c2ccc(C)cc2)cc1,-1.5%,-50.0*,-30.1%,-12.5%,i
CC1CN(c2nc3ccccn3c(=O)c2/C=C(\C#N)C(N)=O)CC(C)O1 (stereo unspecified),8.2%,-65.2*,9.7%,-30.4%,i
Cc1cc(C)c2[nH]c(=O)c(CN(Cc3ccc4c(c3)OCO4)Cc3nnnn3C3CCCC3)cc2c1,?,-50.6*,0.9%,-52.5%,i
O=C(Nc1cccc(Cl)c1)c1c(NC(=O)C(F)(F)F)sc2c1CCCC2,?,·,-44.9%,11.2µM*,?

# Assay outcomes as filed in PubChem.
